PI5P4Ka inh – blocks human PI5P4K alpha kinase activity. P48426. PI5P4Kalpha enzyme, ADP-Glo luminescence, 60 min; stronger effect = lower value. max response, %. hit rate 1.2% among 330,000. AID 652105; active means max response of -50% or lower; inconclusive means between -30% and -50%; inactive means -30% or higher; further: value at the top dose of about 77 µM
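Single end-point luminescence (ADP-Glo) quantified ADP from PI5P4Kalpha turnover; ATP 5 microM final, 1 h at RT, 0.1% CHAPS and 0.28 mM EGTA in HEPES pH 7.4.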
WRN helicase inh-1 – blocks human WRN helicase; Potency, µM (series often up to 114 µM), most hits filed as inhibitors; hit rate 0.46% among 360,000; WRN helicase unwinding, fluorescent forked duplex, kinetic; further: nearly all actives have a fitted effect of over 55% in size
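Fluorescence dequenching readout, ex 525 nm/em 598 nm, kinetic mode: forked duplex DNA (100 nM final) with adjacent fluorophore and quencher unwound by WRN (20 nM final) with 2 mM ATP. Compound preincubation 15 min, room temperature.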
Pol eta inh-1 – DNA polymerase eta (human) inhibition; Q9Y253; recombinant Pol eta, fluorescent DNA replication assay; Potency, µM (doses to about 114 µM), usual class: inhibitors; hit rate 1.2% among 390,000
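Fluorescent replication assay: 50 nM final substrate added after a 15 min room-temperature compound preincubation with 10 nM enzyme. Signal taken at 0 min and again at 10 min.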
Pol iota inh – DNA polymerase iota (human) inhibition | hit rate 1% among 390,000 | Potency, µM (doses to about 115 µM), hits mostly inhibitors | Pol iota fluorescent replication assay, 10 min
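Fluorescent replication assay read twice, at 0 min and 10 min after adding 50 nM (final) substrate. Enzyme (10 nM) and compounds were first incubated 15 min at room temperature; enzyme-free buffer wells were negative controls.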
POLB inh – DNA polymerase beta (human) inhibition | Pol beta primer extension/strand displacement, fluorescence kinetic | Potency, µM (titrated, usually from 114 µM), most hits filed as inhibitors | hit rate 1.3% among 340,000
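10 nM enzyme + cpd, 15 min RT; start with substrate 50 nM final; read 0 min and after 10 min RT. Corrected, normalized data; 4-parameter Hill curve fit.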
Pol kappa inh-1 – inhibitors of human DNA polymerase kappa | Potency, µM (doses to about 107 µM), usual class: inhibitors | hit rate 0.53% among 400,000 | purified Pol kappa, fluorescent DNA synthesis assay, 10 min | Q9UBT6
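10 nM Pol kappa was preincubated with compounds for 15 min at room temperature. Reaction started with 50 nM (final) substrate. Fluorescence read kinetically at 0 and 10 min.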
PGK validate – validation of Trypanosoma brucei phosphoglycerate kinase inhibitors; TbPGK coupled GAPDH assay, Kinase-Glo luminescence; hit rate 79% among 500; Potency, µM (series often up to 57.5 µM), actives largely listed as inhibitors; shares compounds with Pol kappa inh-1; further: nearly all actives have a fitted effect of over 65% in size
Pol iota confirm – Inhibitors of human DNA polymerase iota, confirmation; Pol iota primer extension, TAMRA/BHQ fluorescence; shares compounds with Pol kappa inh-1; hit rate 77% among 1,500; Potency, µM, actives largely listed as inhibitors
Pol kappa inh-2 – Pol kappa (human) inhibition, cherry-pick confirmation; shares compounds with Pol eta inh-1; purified Pol-kappa, fluorescent strand-displacement substrate; Potency, µM, most hits filed as inhibitors; hit rate 76% among 920; AID 720501
Pol eta inh-2 – confirmation of human DNA polymerase eta inhibitors; Pol eta primer extension, TAMRA/BHQ fluorescence, 10 min; Potency, µM, actives largely listed as inhibitors; shares compounds with Pol eta inh-1; hit rate 64% among 2,600
WRN helicase inh-2 – confirmation of human WRN helicase inhibitors; shares compounds with WRN helicase inh-1; WRN helicase DNA unwinding, fluorescence kinetic; Potency, µM (titrated, usually from 57.1 µM), hits mostly inhibitors; hit rate 63% among 610; AID 720497; further: nearly all actives have a fitted effect of over 65% in size
TO DNA binding – counter-screen for WRN helicase inhibitors: DNA binding. hit rate 10% among 610. shares compounds with WRN helicase inh-1. Potency, µM (doses to about 57.1 µM), hits mostly inhibitors. AID 720499. thiazole orange DNA binding displacement, fluorescence;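 further: drop in dye fluorescence marks compound binding to DNA; nearly all actives have a fitted effect of over 60% in size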
BLM helicase inh – BLM helicase inhibition, WRN selectivity check. shares compounds with WRN helicase inh-1. Recombinant BLM helicase DNA unwinding, red fluorescence. Potency, µM (highest dose often 57.1 µM), actives largely listed as inhibitors. hit rate 60% among 610. AID 720503; further: nearly all actives have a fitted effect of over 60% in size
Target sequence (P54132 whole entry, looked up): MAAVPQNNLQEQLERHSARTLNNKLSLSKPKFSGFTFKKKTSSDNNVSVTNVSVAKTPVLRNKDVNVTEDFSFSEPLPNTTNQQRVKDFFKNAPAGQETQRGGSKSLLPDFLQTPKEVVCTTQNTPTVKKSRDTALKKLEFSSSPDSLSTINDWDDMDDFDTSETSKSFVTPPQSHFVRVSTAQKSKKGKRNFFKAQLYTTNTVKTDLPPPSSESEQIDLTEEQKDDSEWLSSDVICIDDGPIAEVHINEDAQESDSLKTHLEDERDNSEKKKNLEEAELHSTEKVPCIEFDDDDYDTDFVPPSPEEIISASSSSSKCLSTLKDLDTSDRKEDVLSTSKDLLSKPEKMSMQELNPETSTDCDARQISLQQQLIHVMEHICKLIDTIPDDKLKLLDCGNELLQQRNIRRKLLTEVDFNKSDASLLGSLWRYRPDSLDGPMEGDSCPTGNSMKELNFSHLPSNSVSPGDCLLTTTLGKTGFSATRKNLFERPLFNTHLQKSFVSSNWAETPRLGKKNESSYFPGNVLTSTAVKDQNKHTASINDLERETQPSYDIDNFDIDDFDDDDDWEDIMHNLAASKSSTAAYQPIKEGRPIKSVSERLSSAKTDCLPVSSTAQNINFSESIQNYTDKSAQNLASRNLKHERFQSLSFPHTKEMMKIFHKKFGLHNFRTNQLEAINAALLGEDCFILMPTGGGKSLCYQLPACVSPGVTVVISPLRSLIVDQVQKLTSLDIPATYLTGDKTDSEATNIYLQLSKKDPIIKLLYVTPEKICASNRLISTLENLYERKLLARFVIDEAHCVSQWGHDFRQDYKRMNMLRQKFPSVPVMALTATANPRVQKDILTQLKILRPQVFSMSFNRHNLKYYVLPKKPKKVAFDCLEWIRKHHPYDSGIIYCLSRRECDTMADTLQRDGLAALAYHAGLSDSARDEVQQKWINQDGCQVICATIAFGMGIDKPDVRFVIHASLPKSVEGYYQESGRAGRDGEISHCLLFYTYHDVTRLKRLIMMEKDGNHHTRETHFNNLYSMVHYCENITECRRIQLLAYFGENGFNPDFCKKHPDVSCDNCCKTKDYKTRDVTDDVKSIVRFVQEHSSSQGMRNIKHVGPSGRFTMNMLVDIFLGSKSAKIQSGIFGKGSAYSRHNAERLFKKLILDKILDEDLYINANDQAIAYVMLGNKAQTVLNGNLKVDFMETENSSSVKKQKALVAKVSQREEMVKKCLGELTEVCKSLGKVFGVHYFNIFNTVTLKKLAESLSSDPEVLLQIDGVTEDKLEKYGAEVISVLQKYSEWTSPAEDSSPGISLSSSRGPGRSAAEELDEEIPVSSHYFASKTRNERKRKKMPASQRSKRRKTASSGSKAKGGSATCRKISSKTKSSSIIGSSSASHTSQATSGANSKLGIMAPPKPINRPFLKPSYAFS
ADP-Glo interf – counter-screen for PI5P4K inhibitors: ADP-Glo detection interference, no enzyme; ADP-Glo detection counter-screen, luciferase luminescence, no enzyme; shares compounds with PI5P4Ka inh; Potency, µM (doses to about 76.9 µM), most hits filed as inhibitors; 1,100 tested, under 10 active; AID 743285
Hits are given with their value; 0 = inactive; ? = inconclusive; - = no result shown. Compounds with a hit are over-represented: about 2.8% of the library has one in this group of screens. Unless noted, the call rests on the fitted dose curve; in most records, active means well fitted curve in the direction sought with a large enough effect; inconclusive means small, poorly fitted or top-dose-only effect, or another doubt; inactive means no such curve, though single readings can be large; an effect the other way counts as inactive or inconclusive.

SMILES	PI5P4Ka inh	WRN helicase inh-1	Pol eta inh-1	Pol iota inh	POLB inh	Pol kappa inh-1	Pol iota confirm	Pol eta inh-2	WRN helicase inh-2	TO DNA binding	BLM helicase inh	others
COc1cc(/C=C2/C(=O)N(c3ccc(Br)cc3)N=C2C)cc(OC)c1OC	0	0	0	?	0	0	-	-	-	-	-
COc1ccc(NC(=O)/C=C/C(=O)O)cc1Cl	-	0	0	0	0	0	-	-	-	-	-
Cc1ccc(NC(=O)CSc2nc3c(c(=O)[nH]2)CN(Cc2ccccc2)CC3)cc1Cl	-	-	0	0	0	0	-	-	-	-	-
O=C1NN(c2ccc(Cl)c(Cl)c2)C(=O)/C1=C/c1ccc(-c2ccccc2C(=O)O)o1	-58	32µM	20µM	5µM	32µM	40µM	19	30	19µM	0	0	Pol kappa inh-2=17
COC(=O)c1ccc(N2NC(=O)/C(=C/c3ccc(-c4ccc(Cl)c(C(=O)O)c4)o3)C2=O)cc1	?	35µM	3.2µM	8.9µM	22µM	28µM	27	7.6	17µM	?	22µM	Pol kappa inh-2=4.7
CC(C)c1ccc(OCC(=O)Nc2cccc(C(=O)Nc3ccccc3C(=O)O)c2)cc1	?	0	0	0	0	0	-	-	-	-	-
CCCCNC(=O)C1(C)CCC(=O)N1c1cc(C(C)(C)C)nn1C (stereo not drawn)	0	0	-	-	-	-	-	-	-	-	-	ADP-Glo interf=0
Nc1ccc2nc(-c3cccc(-c4nc5ccc(N)cc5[nH]4)n3)[nH]c2c1	?	20µM	20µM	14µM	25µM	56µM	17	19	5.4µM	17µM	4.8µM	Pol kappa inh-2=27
O=C1CC(c2ccco2)CC(O)=C1C=Nc1cc(Cl)ccc1O (stereo not drawn)	0	?	35µM	?	20µM	?	42	30	22µM	0	7.6µM
O=C(c1cccc(-n2cccc2)c1)N1CCN(S(=O)(=O)c2ccccc2)CC1	-69	18µM	8.9µM	8.9µM	-	18µM	4.2	8.5	4.3µM	?	1.1µM	ADP-Glo interf=0
O=c1c(C(c2ccc(O)cc2)c2c(O)nc3n(c2=O)CCCS3)c(O)nc2n1CCCS2	?	?	13µM	?	0	?	?	76	?	0	19µM
COc1ccccc1N(CC(=O)NCc1ccco1)S(=O)(=O)c1ccc(C)cc1	-80	35µM	10µM	5.6µM	11µM	32µM	21	27	17µM	0	14µM	PGK validate=16µM;Pol kappa inh-2=11;ADP-Glo interf=0
Cc1cc(C)cc(NC(=O)Cn2nnc(C(=O)NCc3ccc(F)cc3)c2N)c1	-56	0	0	?	?	0	-	-	-	-	-	ADP-Glo interf=0
COc1ccc(C(=O)C[n+]2cc(Br)cc(Br)c2)cc1	-	-	-	0	-	0	-	-	-	-	-
O=C(O)c1ccc(-n2cccc2/C=N\NC(=O)c2cc3cc(Br)ccc3o2)cc1	-93	40µM	3.2µM	7.1µM	?	14µM	3	5.4	15µM	0	5.4µM	PGK validate=9.2µM
N#C/C(=C/c1ccc([N+](=O)[O-])cc1)C(=O)Nc1ccccc1O	0	0	0	0	0	0	-	-	-	-	-
